Compounds with a hit are over-represented: about 10% of the library has one in this group of screens.
PLK1 PBD inh – blocks phosphopeptide binding to human PLK1 polo-box domain; P53350; Plk1 PBD binding of FITC phosphopeptide, fluorescence polarization; Potency, µM, for inactives: max response, negative = inhibition, most hits filed as inhibitors; hit rate 2.8% among 360,000; AID 720504; note: potency is the fitted concentration of half-maximal effect; series mostly up to about 57 µM; nearly all actives have a fitted effect of over 65% in size
Sfp inh – inhibitors of Bacillus subtilis Sfp phosphopantetheinyl transferase. Potency, µM, for the others: largest response in the series, negative = inhibition, hits mostly inhibitors. Biochemical Sfp PPTase activity, qHTS. AID 1490. hit rate 3.5% among 310,000. Q9F4F7;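 note: the enzyme is Sfp with the accession as filed and its product quenches rhodamine fluorescence; potency is the fitted concentration of half-maximal effect; 0% = enzyme reaction without inhibitor and -100% = no enzyme wells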
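After 15 min at room temperature with compound, 15 nM Sfp received 5 uM rhodamine-CoA plus 12.5 uM BHQ-2-ybbR (50 mM Hepes pH 7.6, 10 mM MgCl2). Rate came from the fluorescence difference over 30 min, ex 525/em 598 nm.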
Mm-Cpn inhibitor – blocks the Methanococcus maripaludis chaperonin Mm-Cpn; hit rate 0.031% among 330,000; Potency, µM (doses to about 76.9 µM), for the others: at the highest dose activity, negative = inhibition, hits mostly inhibitors; purified Mm-Cpn ATPase, ADP Transcreener TR-FRET; note: potency is the fitted concentration of half-maximal effect; nearly all actives have a fitted effect of over 80% in size
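TR-FRET (320 nm excitation; 590 and 665 nm emission) reports ADP made from 10 uM ATP by 25 nM enzyme; compounds were preincubated 10 min, reaction run 30 min, both at 37°C.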
VDR inh – inhibitors of human vitamin D receptor. P11473. AID 504847. Potency, µM, without a hit: max response, negative = inhibition, most hits filed as inhibitors. hit rate 0.93% among 400,000. VDR-SRC2-3 peptide fluorescence polarization, 2 h; note: potency is the fitted concentration of half-maximal effect
Target sequence (P11473 whole entry, looked up): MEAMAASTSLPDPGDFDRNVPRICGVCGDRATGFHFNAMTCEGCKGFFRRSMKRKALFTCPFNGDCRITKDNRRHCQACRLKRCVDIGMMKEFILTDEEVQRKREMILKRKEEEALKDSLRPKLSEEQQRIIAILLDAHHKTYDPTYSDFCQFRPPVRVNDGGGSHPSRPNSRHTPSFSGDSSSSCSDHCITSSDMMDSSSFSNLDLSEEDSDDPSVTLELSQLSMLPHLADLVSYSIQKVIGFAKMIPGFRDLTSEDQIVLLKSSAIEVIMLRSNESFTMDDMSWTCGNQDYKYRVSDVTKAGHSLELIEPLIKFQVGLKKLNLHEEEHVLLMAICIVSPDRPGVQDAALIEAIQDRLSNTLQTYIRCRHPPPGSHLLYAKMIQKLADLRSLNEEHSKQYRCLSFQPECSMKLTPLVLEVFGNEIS
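VDR–SRC2-3 interaction, FP format. Cmpds 23 nl via pintool, brief spin, 2 h ambient incubation.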
G9a inh – G9a (human) methyltransferase inhibition | G9a H3K9 monomethylation, AlphaScreen, 2 h | Potency, µM (series often up to 102 µM), without a hit: at the top dose activity, negative = inhibition, actives largely listed as inhibitors | hit rate 8.8% among 350,000; note: potency is the fitted concentration of half-maximal effect; nearly all actives have a fitted effect of over 75% in size
Target sequence (Q96KQ7 913-1193 limits assumed): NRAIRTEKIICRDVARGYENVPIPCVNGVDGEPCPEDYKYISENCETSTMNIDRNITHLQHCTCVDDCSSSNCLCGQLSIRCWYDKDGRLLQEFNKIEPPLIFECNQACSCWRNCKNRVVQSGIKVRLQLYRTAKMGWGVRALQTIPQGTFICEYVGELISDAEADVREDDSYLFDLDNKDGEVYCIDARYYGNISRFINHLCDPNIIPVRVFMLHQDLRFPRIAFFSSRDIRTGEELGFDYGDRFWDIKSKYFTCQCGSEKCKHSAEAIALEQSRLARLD
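Compounds were preincubated with 20 nM G9a for 15 min, after which biotinylated H3K9 peptide (500 nM) and SAM (20 uM) started a 2 h room-temperature reaction. Monomethylated product was quantified by antibody-based AlphaScreen chemiluminescence.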
CCT modulator – changes cytosolic chaperonin activity | purified chaperonin ATPase assay, HTRF ADP detection, 30 min | activity change, % (concentration not given with the values), hits read low | hit rate 0.3% among 360,000 | AID 651819; in the data active = activity change below about -30%
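TRiC (40 or 20 nM final, by batch activity) in 30 mM Tris pH 7.4, 100 mM KCl, 5 mM MgCl2, 1 mM DTT was treated with compound at 76 uM single dose, then 10 uM ATP, 30 min at 37 °C. ADP was read by HTRF Transcreener.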
Starred values were filed as active, the others as inactive; [ ] = dose if it differs, or a comment. Unless noted, calls come from the whole dose curve; as a rule, active = well fitted curve in the direction sought with a large enough effect; inconclusive = small, poorly fitted or top-dose-only effect, or another doubt; inactive = no such curve, though single readings can be large; an effect the other way counts as inactive or inconclusive. Unless noted, % is set by controls: 0 for no effect and ±100 for the full control effect.

Screening CCCC(=O)Nc1ccc(Cl)c(NC(=O)c2ccco2)c1 returned PLK1 PBD inh -2.5%, Sfp inh 5.4%, Mm-Cpn inhibitor -0.6%, VDR inh 1.0%, G9a inh -1.9%[59 µM] and CCT modulator 0.7.
`CC(C)C(NC(=O)c1cccnc1)C(=O)O` (stereo not drawn) gave PLK1 PBD inh -3.1%, Sfp inh 5.0%, Mm-Cpn inhibitor -16.4%, VDR inh 79.4µM*, G9a inh 5.7% and CCT modulator 1.9.
`CC1CCc2nc3ncn(Cc4ccc(Cl)cc4)c(=O)c3cc2C1` (stereo not drawn) gave VDR inh 10.7% and G9a inh -1.8%[59 µM].
For CC(C)Oc1ccc(C(=O)N2CCN(c3nc4c(F)cc(F)cc4s3)CC2)cc1 the results were VDR inh -2.4% and G9a inh -3.8%[59 µM].
For O=C(NCCc1ccc(Cl)cc1)c1cnc2sc(N3CCOCC3)nn2c1=O the results were VDR inh 7.3% and G9a inh -5.6%[59 µM].
Screening COc1cc2c(cc1OC)CN(C(=O)CSC1=NCCS1)CC2 returned PLK1 PBD inh -1.2% and CCT modulator 0.7.
`OC(CN1CCN(c2cccc(Cl)c2)CC1)C(c1ccccc1)c1ccccc1` (stereo not drawn) gave PLK1 PBD inh -1.6%, Sfp inh -15.2%, Mm-Cpn inhibitor 2.3%, VDR inh 1.7%, G9a inh -14.3%[59 µM] and CCT modulator -44.0*.
CC(C)(C)NC(=O)CSc1nc2ccccc2n1-c1ccccc1 was read as PLK1 PBD inh -21.0%, Sfp inh 50.1µM*, Mm-Cpn inhibitor -1.0%, VDR inh 13.2%, G9a inh inconclusive and CCT modulator -1.8.
Screening CCOC(=O)N1CCC(c2[nH][nH]c(=O)c2C)CC1 returned PLK1 PBD inh -2.3%, Sfp inh -1.0%, Mm-Cpn inhibitor 1.8%, VDR inh 5.8%, G9a inh 39.8µM* and CCT modulator 1.4.
Screening CCOC(=O)CSc1nc(C)cc(C)c1C(N)=O returned PLK1 PBD inh -1.2%, Sfp inh 16.5%, Mm-Cpn inhibitor -1.8%, VDR inh -8.7%, G9a inh -8.4% and CCT modulator 1.4.
O=C1CN(C(=O)c2ccc(S(=O)(=O)N3CCCCC3)cc2)C(c2ccc(F)cc2)c2cc(Br)ccc2N1 (stereo not drawn) was read as VDR inh -0.4% and G9a inh inconclusive.
`CC(C)C(=O)Nc1cccc(NC(=O)c2cccc(F)c2)c1` gave PLK1 PBD inh -4.3%, Sfp inh 10.0%, Mm-Cpn inhibitor 0.3%, VDR inh -6.5%, G9a inh 4.6% and CCT modulator 0.4.
O=C(Nc1ccc(Br)cc1)c1ccc(F)c(S(=O)(=O)N2CCc3ccccc32)c1 was read as VDR inh -7.8% and G9a inh 19.0%[59 µM].
O=C(CSc1ncc(-c2ccc(Cl)cc2)[nH]1)Nc1ccccc1F was read as VDR inh -23.5% and G9a inh 10µM*.
COC(=O)c1cccc(-c2ccc(/C=N/N3C(=O)C4C5C=CC(C6CC56)C4C3=O)o2)c1 (stereo not drawn) was read as PLK1 PBD inh -24.7%, Sfp inh 1.4%, Mm-Cpn inhibitor 1.2%, VDR inh -3.9% and CCT modulator -1.7.
Screening Cc1ccc2nc(COc3ccccc3NC(=O)COc3ccccc3Cl)cc(=O)n2c1 returned VDR inh -1.8% and G9a inh 9.8%[59 µM].
Screening CCN(CC)CCn1c(-c2ccccc2)nc2c(NCc3ccccc3)nc(C)nc21 returned Sfp inh 11.2%.
`N#CC1=C(N)C2=CCCC[C@H]2[C@H](c2cccc(F)c2)C1(C#N)C#N` gave PLK1 PBD inh -27.0%, Sfp inh 9.6%, Mm-Cpn inhibitor -4.9%, VDR inh inconclusive, G9a inh -7.7%[59 µM] and CCT modulator -2.0.
For O=C(Nc1nnc(SCc2ccccc2)s1)c1cc2c(s1)CCCC2 the results were PLK1 PBD inh -11.6%, Sfp inh -3.1%, Mm-Cpn inhibitor -0.4%, VDR inh 1.8%, G9a inh 1.4% and CCT modulator -60.7*.
For CC1C(=O)N2CCCc3cc(NC(=O)COc4ccc(Cl)cc4)cc1c32 (stereo not drawn) the results were PLK1 PBD inh 1.0%, Mm-Cpn inhibitor -1.8%, VDR inh 8.1%, G9a inh 50.1µM* and CCT modulator 1.9.
`Cc1cccc(-c2nsc(SCC(=O)N3CCCC3)n2)c1` gave PLK1 PBD inh inconclusive, Sfp inh inconclusive, Mm-Cpn inhibitor -0.8%, VDR inh 4.8%, G9a inh 39.8µM* and CCT modulator -1.8.
`CCOc1ccc(/C=C/C(=O)c2ccccc2)cc1OC` gave PLK1 PBD inh -3.5%, Sfp inh -21.0%, Mm-Cpn inhibitor 0.5%, VDR inh 79.4µM*, G9a inh 3.7%[59 µM] and CCT modulator -2.3.
`O=S1(=O)CCOC[C@H](CC2CCCCC2)N1Cc1ccccc1` gave PLK1 PBD inh 0.4%, Sfp inh 8.4%, Mm-Cpn inhibitor -0.2%, VDR inh -1.7%, G9a inh inconclusive and CCT modulator -1.6.
Screening NC1(C(=O)O)CSSC1 returned PLK1 PBD inh -7.7%, VDR inh -17.5% and CCT modulator 1.0.
Screening CCOc1ccc2nc(SCC(=O)N(CCOC)c3c(N)n(Cc4ccccc4)c(=O)[nH]c3=O)[nH]c2c1 returned PLK1 PBD inh -4.3%, Mm-Cpn inhibitor -1.7%, VDR inh 0.7%, G9a inh 10µM* and CCT modulator 3.3.
Screening OC(Cn1cnnc1)c1ccccc1 (stereo not drawn) returned PLK1 PBD inh -9.0%, Sfp inh inconclusive, Mm-Cpn inhibitor 1.1%, VDR inh 10.2%, G9a inh 35.5µM* and CCT modulator 0.6.
For N=c1c2c(ncn1Cc1ccco1)Oc1c(ccc3ccccc13)C2c1ccccc1 (stereo not drawn) the results were PLK1 PBD inh -2.1%, Sfp inh 50.1µM*, Mm-Cpn inhibitor -16.7%, VDR inh 15.4%, G9a inh -1.3%[2.33 µM] and CCT modulator -2.8.
Screening CCOc1ccccc1OCC(=O)Nc1ccc(OC)c(S(=O)(=O)N2CCCCC2)c1 returned PLK1 PBD inh -5.8%, Mm-Cpn inhibitor -5.9%, VDR inh 17.4%, G9a inh -31.1% and CCT modulator -0.9.
For O=C(CCN1C(=O)c2cccc([N+](=O)[O-])c2C1=O)Nc1nccs1 the results were PLK1 PBD inh -20.7%, Sfp inh -16.4%, Mm-Cpn inhibitor -0.1%, VDR inh -11.7%, G9a inh 39.8µM* and CCT modulator 1.2.
`Cc1ccc(OCCn2c(=S)[nH]c3ccccc32)c(C(C)C)c1` gave PLK1 PBD inh -6.0%, Sfp inh 0.9%, Mm-Cpn inhibitor -3.3%, VDR inh inconclusive and CCT modulator -3.2.
Screening NC(=O)NC(=O)CSc1nnc(-c2ccc(Cl)cc2)n1CC1CCCO1 (stereo not drawn) returned PLK1 PBD inh -7.4%, Sfp inh 10.2%, Mm-Cpn inhibitor -1.3%, VDR inh 2.5%, G9a inh -5.3% and CCT modulator -0.1.
CCC(=O)N1N=C(c2ccc(Cl)cc2)CC1c1ccco1 (stereo not drawn) was read as PLK1 PBD inh -0.5%, Sfp inh -13.3%, Mm-Cpn inhibitor 0.7%, VDR inh 1.5%, G9a inh 10.0% and CCT modulator -3.9.

Source: PubChem BioAssay (National Center for Advancing Translational Sciences (NCATS))
